Measured values from PubChem BioAssay (NCI).
About 83,000 compounds went through this panel and 20% of them were active in at least one assay; those are over-represented in the sample as a whole.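 Each cell line was grown in a 96-well plate and treated with one concentration of compound for 48 hours. Values below 10 were considered active.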 Activity calls are given as the source filed them.

Tests used:
Assay in all cases: NCI-60 one-dose screen, 48 h (100 = growth as untreated, 0 = no growth, -100 = all killed)
Conditions in all cases: 10 µM unless noted
NCI-H23 lung = system: NCI-H23 lung
NCI-H226 lung = system: NCI-H226 lung
NCI-H322M lung = system: NCI-H322M lung
HOP-62 NSCLC = system: HOP-62 NSCLC
NCI-H460 lung = system: NCI-H460 lung
HOP-92 NSCLC = system: HOP-92 NSCLC
NCI-H522 lung = system: NCI-H522 lung
A549/ATCC NSCLC = system: A549/ATCC NSCLC
786-0 renal = system: 786-0 renal
COLO 205 colon = system: COLO 205 colon
DU-145 prostate = system: DU-145 prostate
K-562 leukemia = system: K-562 leukemia
MALME-3M melanoma = system: MALME-3M melanoma
MDA-MB-231 breast = system: MDA-MB-231 breast
RXF 393 renal = system: RXF 393 renal
SF-268 CNS = system: SF-268 CNS
SF-295 CNS = system: SF-295 CNS
SF-539 CNS = system: SF-539 CNS
UACC-257 melanoma = system: UACC-257 melanoma
M14 melanoma = system: M14 melanoma

Measured: growth

CCNc1cc2c(cc1Br)-c1ccccc1C2=O
inactive: NCI-H23 lung 86% | NCI-H226 lung 92.3% | NCI-H322M lung 87.9% | HOP-62 NSCLC 92.3% | NCI-H460 lung 96.8% | HOP-92 NSCLC 84.9% | NCI-H522 lung 93.6% | A549/ATCC NSCLC 96.3% | 786-0 renal 109% | COLO 205 colon 111% | DU-145 prostate 97.7% | K-562 leukemia 102% | MALME-3M melanoma 92.8% | MDA-MB-231 breast 73.2% | RXF 393 renal 105% | SF-268 CNS 90% | SF-295 CNS 106% | SF-539 CNS 103% | UACC-257 melanoma 93.4% | M14 melanoma 107%

CCNC(=O)N1CCc2c(Cl)c3c(c(OC)c2[C@@H]1[C@H]1OCc2c1ccc(OC)c2OC)OCCO3
active: NCI-H460 lung 9.88% | COLO 205 colon -11% | RXF 393 renal -39.8% | SF-295 CNS 8.12% | SF-539 CNS -41.3% | M14 melanoma 1.38%
inactive: NCI-H23 lung 32.6% | NCI-H226 lung 60.1% | NCI-H322M lung 30.1% | HOP-62 NSCLC 35.3% | HOP-92 NSCLC 44.5% | NCI-H522 lung 11.6% | A549/ATCC NSCLC 35.2% | 786-0 renal 26.9% | DU-145 prostate 10.9% | K-562 leukemia 10.4% | MALME-3M melanoma 29.6% | MDA-MB-231 breast 43.2% | SF-268 CNS 45.3% | UACC-257 melanoma 55.3%

CCN(CCNc1ccc(C)c2sc3cc(Cl)ccc3c(=O)c12)CC(C)O (stereo not given)
inactive: NCI-H23 lung 92.9% | NCI-H226 lung 134% | NCI-H322M lung 95.9% | HOP-62 NSCLC 76% | HOP-92 NSCLC 29.8% | NCI-H522 lung 28.3% | A549/ATCC NSCLC 34.7% | 786-0 renal 41.9% | DU-145 prostate 82.5% | MALME-3M melanoma 82.1% | SF-268 CNS 82.8% | SF-295 CNS 97.3% | SF-539 CNS 59.4%
active: NCI-H460 lung 3.16% | COLO 205 colon -34% | K-562 leukemia 3.01% | MDA-MB-231 breast -11.8% | RXF 393 renal -39.2% | UACC-257 melanoma -61.1% | M14 melanoma -50.5%

C=C(C)[C@@H]1CC[C@]2(C(=O)OC)CC[C@]3(C)[C@H](CC[C@@H]4[C@@]5(C)CC/C(=N\OCCC(=NCCC#N)NOCCC#N)C(C)(C)[C@@H]5CC[C@]43C)[C@@H]12
inactive: NCI-H23 lung 21.8% [100 µM] | NCI-H322M lung 46.1% [100 µM] | HOP-62 NSCLC 32.5% [100 µM] | NCI-H522 lung 13.4% [100 µM] | A549/ATCC NSCLC 15.8% [100 µM] | COLO 205 colon 17.6% [100 µM] | DU-145 prostate 27.5% [100 µM] | MALME-3M melanoma 25.3% [100 µM] | SF-268 CNS 29.1% [100 µM] | SF-295 CNS 36.6% [100 µM] | M14 melanoma 26.6% [100 µM]
active: NCI-H226 lung 2.42% [100 µM] | NCI-H460 lung 4.22% [100 µM] | HOP-92 NSCLC -15% [100 µM] | 786-0 renal -11.5% [100 µM] | K-562 leukemia 5.42% [100 µM] | MDA-MB-231 breast 5.09% [100 µM] | RXF 393 renal -43.1% [100 µM] | SF-539 CNS -2.29% [100 µM] | UACC-257 melanoma 8.82% [100 µM]

Cc1cc(N2CCCCCC2)nc(N2CCN(CC(=O)Nc3ccc4c(ccn4Cc4ccccc4)c3)CC2)n1
active: HOP-92 NSCLC 8.3% | RXF 393 renal 6.02%
inactive: NCI-H23 lung 48.3% | NCI-H226 lung 53.5% | NCI-H322M lung 80.7% | HOP-62 NSCLC 54.1% | NCI-H460 lung 36.7% | NCI-H522 lung 55% | A549/ATCC NSCLC 46.8% | 786-0 renal 39% | COLO 205 colon 31.2% | DU-145 prostate 70.7% | K-562 leukemia 12.1% | MALME-3M melanoma 50.9% | MDA-MB-231 breast 54.6% | SF-268 CNS 71.2% | SF-295 CNS 20.4% | SF-539 CNS 55.7% | UACC-257 melanoma 61.3% | M14 melanoma 15.6%

Nc1nc(Nc2ccccc2)c2ncn(Cc3ccc4c(c3)OCO4)c2n1
inactive: NCI-H23 lung 62.8% | NCI-H226 lung 75.1% | NCI-H322M lung 58.1% | HOP-62 NSCLC 40.8% | NCI-H460 lung 15.9% | HOP-92 NSCLC 63.9% | NCI-H522 lung 43.8% | A549/ATCC NSCLC 42% | 786-0 renal 54.8% | COLO 205 colon 47% | DU-145 prostate 80.9% | K-562 leukemia 15.7% | MALME-3M melanoma 53% | MDA-MB-231 breast 44% | RXF 393 renal 52.8% | SF-268 CNS 62.8% | SF-295 CNS 43.6% | SF-539 CNS 46% | UACC-257 melanoma 72.9% | M14 melanoma 16.3%

O=C(NCCCNC(=O)OCc1ccc2c(Br)cc(Br)c(O)c2n1)OCc1ccc2c(Br)cc(Br)c(O)c2n1
active: NCI-H23 lung -46.3% | NCI-H226 lung 2.3% | HOP-62 NSCLC -19.1% | NCI-H460 lung 4.8% | HOP-92 NSCLC -80.3% | NCI-H522 lung -60.9% | A549/ATCC NSCLC 6.61% | 786-0 renal -58.9% | COLO 205 colon -76.8% | DU-145 prostate -80.8% | K-562 leukemia 3.3% | MALME-3M melanoma -87.8% | MDA-MB-231 breast -68.5% | RXF 393 renal -93.3% | SF-539 CNS -96.8% | UACC-257 melanoma -37.5% | M14 melanoma -65.8%
inactive: NCI-H322M lung 32.7% | SF-268 CNS 10.3% | SF-295 CNS 20%

CCOC(=O)n1cc(C2=C(c3ccc(OC)c(OC)c3)COC2=O)c2ccccc21
active: NCI-H460 lung 8.64% | HOP-92 NSCLC 5.33% | NCI-H522 lung -23.6% | COLO 205 colon -60.7% | DU-145 prostate -7.55% | K-562 leukemia 9.56% | RXF 393 renal -4.89% | SF-539 CNS -15%
inactive: NCI-H23 lung 39.3% | NCI-H226 lung 55.5% | NCI-H322M lung 52% | HOP-62 NSCLC 26.1% | A549/ATCC NSCLC 17.8% | 786-0 renal 23.5% | MALME-3M melanoma 45% | MDA-MB-231 breast 13.5% | SF-268 CNS 28.2% | SF-295 CNS 16.2% | UACC-257 melanoma 91.2% | M14 melanoma 54.6%

COc1ccc(NCc2cn(-c3ccc(C(=O)O)cc3)nc2-c2ccc(C(=O)O)cc2)cc1C(F)(F)F
inactive: NCI-H23 lung 99.8% | NCI-H226 lung 98.5% | NCI-H322M lung 89.1% | HOP-62 NSCLC 96.6% | NCI-H460 lung 100% | HOP-92 NSCLC 66.6% | NCI-H522 lung 97.8% | A549/ATCC NSCLC 99.8% | 786-0 renal 90.4% | COLO 205 colon 111% | DU-145 prostate 96.3% | K-562 leukemia 111% | MALME-3M melanoma 77.9% | MDA-MB-231 breast 81.8% | RXF 393 renal 89.8% | SF-268 CNS 99.3% | SF-295 CNS 97.2% | SF-539 CNS 86.7% | UACC-257 melanoma 100% | M14 melanoma 96.9%

O=C(NCc1ccccc1)C(Cl)Cl
inactive: NCI-H23 lung 104% | NCI-H226 lung 93.3% | NCI-H322M lung 102% | HOP-62 NSCLC 98.6% | NCI-H460 lung 108% | HOP-92 NSCLC 95.1% | NCI-H522 lung 101% | A549/ATCC NSCLC 97.4% | 786-0 renal 104% | COLO 205 colon 116% | DU-145 prostate 110% | K-562 leukemia 108% | MALME-3M melanoma 101% | MDA-MB-231 breast 102% | RXF 393 renal 107% | SF-268 CNS 99.7% | SF-295 CNS 95.7% | SF-539 CNS 97.4% | UACC-257 melanoma 102% | M14 melanoma 101%

CCOc1ccc(/C=C(\C#N)c2cc3ccccc3[nH]2)cc1
inactive: NCI-H23 lung 78.6% | NCI-H226 lung 90% | NCI-H322M lung 87.1% | HOP-62 NSCLC 54.7% | NCI-H460 lung 36.2% | HOP-92 NSCLC 87.4% | NCI-H522 lung 32.8% | A549/ATCC NSCLC 38% | 786-0 renal 89.5% | COLO 205 colon 49.4% | DU-145 prostate 81% | K-562 leukemia 15.3% | MALME-3M melanoma 60% | MDA-MB-231 breast 71.9% | RXF 393 renal 58.6% | SF-268 CNS 84.2% | SF-295 CNS 58.3% | SF-539 CNS 68.3% | UACC-257 melanoma 79.2% | M14 melanoma 39%

CC(=O)n1cc(C=O)c2ccccc21
inactive: NCI-H23 lung 94.4% | NCI-H226 lung 91.1% | NCI-H322M lung 105% | HOP-62 NSCLC 103% | NCI-H460 lung 112% | NCI-H522 lung 91.3% | A549/ATCC NSCLC 89.4% | 786-0 renal 101% | COLO 205 colon 104% | DU-145 prostate 104% | K-562 leukemia 87.3% | MALME-3M melanoma 102% | MDA-MB-231 breast 113% | RXF 393 renal 113% | SF-268 CNS 102% | SF-295 CNS 101% | SF-539 CNS 104% | UACC-257 melanoma 94.7%

O=S(=O)(NCCNc1nccc(-c2c(-c3cccc(F)c3)nc3occn23)n1)c1ccc(C(F)(F)F)cc1
inactive: NCI-H23 lung 98.5% | NCI-H226 lung 84.2% | NCI-H322M lung 89.3% | HOP-62 NSCLC 85.1% | NCI-H460 lung 98.9% | NCI-H522 lung 74.4% | A549/ATCC NSCLC 70% | 786-0 renal 78.7% | COLO 205 colon 96% | DU-145 prostate 87.9% | K-562 leukemia 69.8% | MALME-3M melanoma 86.2% | MDA-MB-231 breast 86.9% | RXF 393 renal 67.9% | SF-268 CNS 70.4% | SF-295 CNS 110% | SF-539 CNS 109% | UACC-257 melanoma 104% | M14 melanoma 95.4%

Nn1c(Nc2ccc(S(=O)(=O)Nc3ncccn3)cc2)nnc(/C=C/c2c(O)ccc3ccccc23)c1=O
inactive: NCI-H23 lung 88.9% | NCI-H226 lung 78.8% | NCI-H322M lung 90% | HOP-62 NSCLC 81.8% | NCI-H460 lung 88.4% | NCI-H522 lung 98.1% | A549/ATCC NSCLC 89.5% | 786-0 renal 111% | COLO 205 colon 103% | DU-145 prostate 99.7% | K-562 leukemia 85.2% | MALME-3M melanoma 94.2% | MDA-MB-231 breast 71.4% | RXF 393 renal 106% | SF-268 CNS 84.7% | SF-295 CNS 100% | SF-539 CNS 102% | UACC-257 melanoma 94.4%
